The full list was thinned out, with hits kept by preference.
TTR transcr act – activators of transthyretin transcription | SH-SY5Y TTR promoter Gaussia luciferase, luminescence; 100% = recombinant luciferase protein wells | activation, % at 16.7 µM | 92,000 tested, 1.3% active;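 active means activation above the mean of all tested compounds plus 3 SD, cut at about 9.5% in these data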;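 further: cells exposed to compounds for one day before reading; 0% = median of all test compound wells on the plate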
HuH7 TTR inh – counter-screen for TTR activators: TTR transcription inhibitors in HuH7 cells. shares compounds with TTR transcr act. HuH7 TTR promoter-Gaussia luciferase reporter, luminescence. inhibition, % at 16.7 µM. 1,100 tested, 4% active. AID 1117279;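 active means average inhibition above the solvent-only control wells' mean plus 3 SD, cut at about 15% in these data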;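 further: 0% = cells with DMSO only and 100% = cells with inhibitor control FD; inhibitors lower well luminescence so higher value means more inhibition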
TTR up confirm – confirmation of human transthyretin transcription activators. shares compounds with TTR transcr act. SHSY5Y TTR promoter Gaussia luciferase, luminescence; 100% = purified Lucia enzyme wells, no cells. activation, % at 16.7 µM. 1,100 tested, under 10 active. AID 1117280;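 active means mean activation above a set limit taken from the earlier primary screen, cut at about 11% in these data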;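 further: 0% = DMSO-treated cells and 100% = recombinant Lucia luciferase without cells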
* marks the source's active call; other numbers are inactive results.

SMILES	TTR transcr act	others
CCOC(=O)C(NC(=O)c1cccc(Cl)c1)(OCc1ccc(F)cc1)C(F)(F)F (stereo not given)	25*	HuH7 TTR inh=-9;TTR up confirm=-1
Cc1ccc([N+](=O)[O-])cc1N=C(c1cccc([N+](=O)[O-])c1)N1CCOCC1	15*	HuH7 TTR inh=-8;TTR up confirm=1
COc1ccc(-c2noc3c2-c2nc(C(C)C)sc2CC3)cc1	4
CC1CN(c2ccc(Oc3ccccc3)cc2)c2nc3c(c(=O)n(CC(N)=O)c(=O)n3C)n2C1 (stereo not given)	6
CCOC(=O)c1ccc(NC(=O)Nc2ccc3c4c(cccc24)C(=O)N3CC)cc1	-2
Fc1ccc(Nc2nc(NCc3ccccc3)nc3ccsc23)cc1	1
COC(=O)c1ccc(CN2C(=O)C3CCCCC3C2=O)o1 (stereo not given)	-1
O=C(CSc1nc2ccccc2s1)Nc1ccc2c(c1)OCO2	2
O=C(CCCCC(=O)OCC1CCCO1)OCC1CCCO1 (stereo not given)	2
O=C(Nc1c(F)cc(F)cc1Br)c1cc(S(=O)(=O)N2CCN(c3ccccn3)CC2)ccc1F	11*	HuH7 TTR inh=1;TTR up confirm=-1
O=C1[C@H]2[C@@H](/C=C/c3ccccc3)N3C(=O)CN(CCO)C(=O)[C@@]3(Cc3ccccc3)[C@H]2C(=O)N1c1ccccc1	0
Cc1cc(Br)ccc1OCCNCc1ccccc1	-1
CCOC(=O)[C@]12CCCC=C1N(CCCOC)C(=O)[C@@H]2CC(=O)N1CCC(c2ccccc2)CC1	0
O=C(Cc1ccccc1)NCC(=O)OCC(=O)c1ccccc1Cl	0
CCc1noc(C)c1C(=O)Nc1cc(S(=O)(=O)N2CCCCC2)ccc1N(C)C	11*	HuH7 TTR inh=-13;TTR up confirm=0
C=CCn1c(C)cc(C(=O)CSc2nnc3c(Cl)cc(Cl)cn23)c1C	22*	HuH7 TTR inh=-13;TTR up confirm=0
CCCCN1C(=O)N2CCc3ccccc3C2CS1(=O)=O (stereo not given)	-1
O=C(O/N=C1/CCCc2occc21)c1ccccc1	-3
CCOc1ccc(N2C(=O)CC(Sc3nc(C)cc(C)c3C#N)C2=O)cc1 (stereo not given)	0
O=C(CCCC1=NS(=O)(=O)c2ccccc2N1)N1CCN(c2ccc([N+](=O)[O-])cc2)CC1	9.7*	HuH7 TTR inh=-13;TTR up confirm=-1
CC(C)(C)NC(=O)NC(=O)CSc1nnc2ccccn12	0
COc1ccc(/C=C/C(=O)Oc2cc(C)[nH]c(=O)c2[N+](=O)[O-])cc1OC	7
Cc1ccc(CN2C(=O)C(C)Sc3ccc(C#N)cc32)cc1 (stereo not given)	-1
COC(=O)NCc1ccc2c(c1)OCO2	-1
CN(C)Cc1cc2ccccc2c2c1COC2	12*	HuH7 TTR inh=-13;TTR up confirm=-1
SMILES	TTR transcr act	others
Cc1nc2sc(C(c3ccc(Cl)cc3)N3CCOCC3)c(O)n2n1 (stereo not given)	-1
Fc1ccc(Nc2nc(N3CCOCC3)nc(N3CCOCC3)n2)cc1	1
C[C@H]1CN([C@@H](C)CO)S(=O)(=O)c2ccc(Br)cc2O[C@H]1CN(C)C(=O)Cc1ccccc1	2
COc1ccc(C)cc1NC(=O)C1CCCN(S(=O)(=O)c2cccnc2)C1 (stereo not given)	-2
CC1(C)CC(=O)C=C(c2ccc(OC(F)(F)F)cc2)C1	12*	HuH7 TTR inh=-5;TTR up confirm=-1
CN(C(=O)[C@@H]1CC=C[C@@H]2CCN(C3CCCCC3)C(=O)[C@@H]21)c1ccccc1	2
C[C@]12C(=O)N(c3cccc(F)c3)C(=O)N1[C@H]1c3ccccc3OC[C@@H]1[C@H]2c1ccccc1	-2
CC(=O)Nc1ccc2nc(CN3CCN(CC=C(C)C)C(CCO)C3)ccc2c1 (stereo not given)	67*	HuH7 TTR inh=-6;TTR up confirm=1
O=C(NNc1nc2ccccc2o1)c1ccccc1	-1
CC(=O)Nc1ccc2c(c1)ncn2-c1ccc(C)cc1	0
COCCN1C(=O)CCC1(C)C(=O)NC(C)(C)C (stereo not given)	0
COc1ccc(-c2nn(CCC#N)cc2C(=O)Nc2ccccn2)cc1OC	-1
CCCCNC(=O)O[C@H]1CC[C@@]23CCCN2C(=O)CCC[C@H]3C1	2
CCN1C(=O)[C@H]2[C@@H](c3ccccc3)N[C@]3(CCCN(Cc4ccccc4)C3=O)[C@H]2C1=O	0
COc1cc(/C=N/NC(=O)COc2c(C)cc([N+](=O)[O-])cc2C)ccc1OC(=O)c1ccccc1Br	15*	HuH7 TTR inh=14;TTR up confirm=-2
CC1CCC2C(=O)N(c3ccccc3OC(=O)c3ccccc3F)C(=O)C2C1 (stereo not given)	-1
CCOc1ccc(Oc2nc(NCC(C)C)nc(OC)n2)nn1	1
O=C1CS/C(=N\N=C\c2ccccc2Cl)N1CC1CC1	1
CC(=O)N1C(C)(C)CC(=NOC(=O)c2ccccc2)CC1(C)C	-1
O=C(N/N=C/C=C\c1ccco1)c1ccccn1	-1
C/C(=N\Nc1ccc(Cl)c(C(=O)O)c1)c1ccc2c(c1)OCO2	0
CCCCN(C(=O)NC(=O)Nc1ccc(C)cn1)S(C)(=O)=O	1
COC(=O)c1cccc(COC(=O)c2cccnc2SC)c1	12*	HuH7 TTR inh=-3;TTR up confirm=0
c1ccc2oc(-c3ccc(Nc4nc(N5CCOCC5)nc(N5CCOCC5)n4)cc3)nc2c1	10*	HuH7 TTR inh=-7;TTR up confirm=0
CCOC(=O)c1c(C)n(C)c2ccc(OCCN(C)C)cc12	4
SMILES	TTR transcr act	others
COc1ccc(S(=O)(=O)Nc2ccc(NC(C)=O)cc2)cc1	3
Cc1ccc(-c2[nH]c(-c3ccc(C(=O)O)cc3)nc2-c2ccccc2)cc1	12*	HuH7 TTR inh=2;TTR up confirm=-1
COc1ccc(NC(=O)N(C)C[C@H]2Oc3ccc(NC(=O)CCN4CCOCC4)cc3C(=O)N([C@H](C)CO)C[C@@H]2C)cc1	6
CC(NC(=O)C1CCC1)c1ccc(Br)cc1 (stereo not given)	22*	HuH7 TTR inh=-11;TTR up confirm=0
CC(C)(C)c1ccc(C(=O)Nc2ccc(C(=O)N3CCOCC3)cc2)cc1	0
CN1C(=O)c2cc(NC(=O)c3ccc(F)cc3)ccc2OC[C@H]2O[C@H](CC(=O)NC3CCC3)CC[C@H]21	1
CN(C)c1ccc(-c2csc(C(C)(O)c3cccc(F)c3)n2)cc1 (stereo not given)	-4
O=C(Nc1ccc(Cl)cc1)C1Cc2c(-c3ccc(Cl)cc3)ccnc2O1 (stereo not given)	1
CCCS(=O)(=O)C/C(N)=N/OC(=O)c1ccc(Cl)cc1	-1
Cc1cccc(C)c1NC(=O)c1ccc(OCc2c(C)noc2C)cc1	-1
O=c1c([N+](=O)[O-])cccn1Cc1cccc(Cl)c1	1
CN(C)C(=S)SCCn1c(N)nc(N(C)C)nc1=O	0
O=S(=O)(CCSc1ccc(C(F)(F)F)cn1)c1ccc(Cl)cc1	2
CCCCNCc1cc(OCC)c(OCC(N)=O)cc1Br	18*	HuH7 TTR inh=-5;TTR up confirm=2
COc1ccc(NC(=O)c2cnn(-c3ccccc3)c2C)cc1OC	0
CCN1CCN(Cc2ccc(NC(=O)c3ccc(C)c(NC(=O)c4cccc5[nH]ccc45)c3)cc2C(F)(F)F)CC1	-2
COc1cccc(CNC(=O)[C@@H]2CCCN2C(=O)[C@H]2CCCCN2C(=O)c2cccc(Cl)c2)c1	0

Screening results: PubChem, The Scripps Research Institute Molecular Screening Center
